Measurements from ChEMBL document CHEMBL3988442, “University of Dundee, Small-Polar-MMV Screening Library” (2021).
For some assays here: Results with a measured potency or affinity are listed apart.

Legend:
Design in all cases: scale not given: direction of the effect not stated beside the values
[1] = target: Protein translocase subunit SecA (Escherichia coli (strain K12)) (UniProt P10408); test: Assay to Identify E. coli SecA ATPase Inhibitors; format: functional; conditions: 30 µM
[2] = target: T1, Ubiquitin-activating enzyme e1, putative (Leishmania donovani (strain BPK282A1)) (UniProt E9BSI1); test: Leishmania donovani Ubiquitin Activating Enzyme (LdE1); format: functional; conditions: 30 µM
T1 sequence (whole entry): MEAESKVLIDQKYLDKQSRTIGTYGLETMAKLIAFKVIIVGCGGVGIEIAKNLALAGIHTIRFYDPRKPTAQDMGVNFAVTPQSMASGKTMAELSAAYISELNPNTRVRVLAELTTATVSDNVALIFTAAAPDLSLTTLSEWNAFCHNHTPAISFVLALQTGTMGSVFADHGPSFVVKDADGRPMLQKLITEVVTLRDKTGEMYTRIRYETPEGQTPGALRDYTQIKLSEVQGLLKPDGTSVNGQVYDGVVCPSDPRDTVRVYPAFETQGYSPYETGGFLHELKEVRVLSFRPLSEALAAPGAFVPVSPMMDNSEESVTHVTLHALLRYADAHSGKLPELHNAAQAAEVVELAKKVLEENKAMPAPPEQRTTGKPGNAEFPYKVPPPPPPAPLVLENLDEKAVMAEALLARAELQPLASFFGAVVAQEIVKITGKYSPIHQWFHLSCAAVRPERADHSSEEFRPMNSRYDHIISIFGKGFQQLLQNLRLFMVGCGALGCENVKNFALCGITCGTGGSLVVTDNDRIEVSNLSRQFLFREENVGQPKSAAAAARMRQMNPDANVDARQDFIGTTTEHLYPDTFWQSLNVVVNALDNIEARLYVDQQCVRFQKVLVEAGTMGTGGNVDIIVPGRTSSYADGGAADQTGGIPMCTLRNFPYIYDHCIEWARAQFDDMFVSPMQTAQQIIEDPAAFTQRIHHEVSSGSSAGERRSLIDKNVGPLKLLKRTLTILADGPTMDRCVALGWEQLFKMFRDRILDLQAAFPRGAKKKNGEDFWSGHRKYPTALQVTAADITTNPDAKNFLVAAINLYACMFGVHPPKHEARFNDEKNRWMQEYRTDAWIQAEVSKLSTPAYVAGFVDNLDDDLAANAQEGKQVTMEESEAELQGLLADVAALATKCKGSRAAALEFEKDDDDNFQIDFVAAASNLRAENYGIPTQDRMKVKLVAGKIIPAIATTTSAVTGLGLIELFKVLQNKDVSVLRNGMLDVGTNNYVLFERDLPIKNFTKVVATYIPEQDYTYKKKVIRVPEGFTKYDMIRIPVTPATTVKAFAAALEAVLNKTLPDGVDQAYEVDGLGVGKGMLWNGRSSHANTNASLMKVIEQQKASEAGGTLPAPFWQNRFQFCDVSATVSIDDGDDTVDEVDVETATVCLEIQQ

[3] = target: AMP-activated protein kinase, AMPK (Homo sapiens) (UniProt P54646+O43741+P54619+Q9UGJ0+Q9Y478+Q13131+Q9UGI9); test: AMP-dependent Kinase enzyme assay. An in vitro enzyme assay that detects ADP turnover that is directly proportional to AMPK activity. This uses naive AMPK that is activated during the assay with MK-8722; format: functional; conditions: 30 µM
[4] = target: Sialic acid-binding Ig-like lectin 9 (Homo sapiens) (UniProt Q9Y336); test: Hs-Siglec9 ALPHAscreen SOP 20170721; conditions: 10 µM
Trypanosoma cruzi = test: Trypanosoma cruzi phosphomannomutase and mannose-1-phosphate guanylyltransferase assay; format: functional; conditions: 10 µM
[5] = target: T2, Arginase-2, mitochondrial (Homo sapiens) (UniProt P78540); test: in vitro enzyme assay to detect the production of urea directly proportional to the activity of Arginase II; format: functional; conditions: 33.3 µM; further: in the data most compounds retested in dose-response had high values
T2 sequence (whole entry): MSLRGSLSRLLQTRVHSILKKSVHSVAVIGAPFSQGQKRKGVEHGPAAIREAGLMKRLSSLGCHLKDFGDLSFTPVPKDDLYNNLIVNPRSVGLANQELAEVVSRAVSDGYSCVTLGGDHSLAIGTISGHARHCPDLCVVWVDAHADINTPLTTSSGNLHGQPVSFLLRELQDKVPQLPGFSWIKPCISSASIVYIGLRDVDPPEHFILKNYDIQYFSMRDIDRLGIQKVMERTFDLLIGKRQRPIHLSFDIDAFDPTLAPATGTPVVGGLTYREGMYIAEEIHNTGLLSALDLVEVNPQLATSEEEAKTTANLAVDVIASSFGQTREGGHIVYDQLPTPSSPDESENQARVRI

[6] = target: T3, Proteasome subunit beta (Trypanosoma cruzi) (UniProt O96673); test: Trypanosoma cruzi proteasome chymotrypsin-like activity (TcProtChymo) assay.; further: in the data most compounds retested in dose-response had high values; format: functional; conditions: 9.37 µM
T3 sequence (whole entry): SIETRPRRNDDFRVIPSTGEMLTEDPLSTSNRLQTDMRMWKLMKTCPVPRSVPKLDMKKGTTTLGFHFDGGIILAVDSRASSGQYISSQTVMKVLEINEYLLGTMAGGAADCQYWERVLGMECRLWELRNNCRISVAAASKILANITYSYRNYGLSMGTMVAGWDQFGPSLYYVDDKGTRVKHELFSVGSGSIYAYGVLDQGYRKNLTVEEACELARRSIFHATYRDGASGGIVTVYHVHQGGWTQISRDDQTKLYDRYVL

Homo sapiens = species: Homo sapiens; test: To identify inhibition of the IFN signalling (Jak-Stat) pathway via expression of an eGFP reporter gene under the control of an IFN-stimulated response element (ISRE) containing MxA promoter.; format: functional; conditions: 30 µM
[7] = target: T4, Tyrosyl-tRNA synthetase, putative (Trypanosoma cruzi (strain CL Brener)) (UniProt Q4DSP6); test: Trypanosoma cruzi tyrosyl tRNA synthetase (TcYRS) _High Tyrosine SOP; format: functional; conditions: 30 µM; further: in the data most compounds retested in dose-response had high values
T4 sequence (whole entry): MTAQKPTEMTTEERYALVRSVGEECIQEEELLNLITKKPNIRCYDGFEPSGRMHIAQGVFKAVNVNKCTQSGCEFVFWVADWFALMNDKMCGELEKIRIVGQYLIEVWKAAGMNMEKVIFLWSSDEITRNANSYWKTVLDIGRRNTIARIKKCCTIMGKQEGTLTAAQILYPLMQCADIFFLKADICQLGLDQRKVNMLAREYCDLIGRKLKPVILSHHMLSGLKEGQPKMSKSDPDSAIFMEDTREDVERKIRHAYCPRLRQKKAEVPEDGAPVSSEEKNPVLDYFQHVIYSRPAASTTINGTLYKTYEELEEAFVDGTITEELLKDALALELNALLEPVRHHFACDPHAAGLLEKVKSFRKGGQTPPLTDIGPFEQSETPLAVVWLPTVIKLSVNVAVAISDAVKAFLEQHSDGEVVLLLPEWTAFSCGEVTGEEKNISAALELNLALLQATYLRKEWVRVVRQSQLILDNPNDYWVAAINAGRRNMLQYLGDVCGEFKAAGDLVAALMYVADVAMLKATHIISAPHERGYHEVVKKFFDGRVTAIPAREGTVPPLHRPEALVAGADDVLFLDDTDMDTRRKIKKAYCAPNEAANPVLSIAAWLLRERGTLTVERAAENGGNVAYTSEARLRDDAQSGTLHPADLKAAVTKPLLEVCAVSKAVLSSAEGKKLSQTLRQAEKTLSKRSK

[8] = target: T4, Tyrosyl-tRNA synthetase, putative (Trypanosoma cruzi (strain CL Brener)); test: Trypanosoma cruzi tyrosyl tRNA synthetase (TcYRS) SOP; format: functional; conditions: 30 µM
[9] = target: Chromo domain-containing protein 1 (Saccharomyces cerevisiae (strain ATCC 204508 / S288c) (Baker's yeast)) (UniProt P32657); test: ScCHD-1 Enzyme Inhibition Assay; format: functional; conditions: 30 µM; further: in the data most compounds retested in dose-response had high values
Sequence of Chromo domain-containing protein 1 (Saccharomyces cerevisiae (strain ATCC 204508 / S288c) (Baker's yeast)) (P32657 whole entry, the tested form may be a part): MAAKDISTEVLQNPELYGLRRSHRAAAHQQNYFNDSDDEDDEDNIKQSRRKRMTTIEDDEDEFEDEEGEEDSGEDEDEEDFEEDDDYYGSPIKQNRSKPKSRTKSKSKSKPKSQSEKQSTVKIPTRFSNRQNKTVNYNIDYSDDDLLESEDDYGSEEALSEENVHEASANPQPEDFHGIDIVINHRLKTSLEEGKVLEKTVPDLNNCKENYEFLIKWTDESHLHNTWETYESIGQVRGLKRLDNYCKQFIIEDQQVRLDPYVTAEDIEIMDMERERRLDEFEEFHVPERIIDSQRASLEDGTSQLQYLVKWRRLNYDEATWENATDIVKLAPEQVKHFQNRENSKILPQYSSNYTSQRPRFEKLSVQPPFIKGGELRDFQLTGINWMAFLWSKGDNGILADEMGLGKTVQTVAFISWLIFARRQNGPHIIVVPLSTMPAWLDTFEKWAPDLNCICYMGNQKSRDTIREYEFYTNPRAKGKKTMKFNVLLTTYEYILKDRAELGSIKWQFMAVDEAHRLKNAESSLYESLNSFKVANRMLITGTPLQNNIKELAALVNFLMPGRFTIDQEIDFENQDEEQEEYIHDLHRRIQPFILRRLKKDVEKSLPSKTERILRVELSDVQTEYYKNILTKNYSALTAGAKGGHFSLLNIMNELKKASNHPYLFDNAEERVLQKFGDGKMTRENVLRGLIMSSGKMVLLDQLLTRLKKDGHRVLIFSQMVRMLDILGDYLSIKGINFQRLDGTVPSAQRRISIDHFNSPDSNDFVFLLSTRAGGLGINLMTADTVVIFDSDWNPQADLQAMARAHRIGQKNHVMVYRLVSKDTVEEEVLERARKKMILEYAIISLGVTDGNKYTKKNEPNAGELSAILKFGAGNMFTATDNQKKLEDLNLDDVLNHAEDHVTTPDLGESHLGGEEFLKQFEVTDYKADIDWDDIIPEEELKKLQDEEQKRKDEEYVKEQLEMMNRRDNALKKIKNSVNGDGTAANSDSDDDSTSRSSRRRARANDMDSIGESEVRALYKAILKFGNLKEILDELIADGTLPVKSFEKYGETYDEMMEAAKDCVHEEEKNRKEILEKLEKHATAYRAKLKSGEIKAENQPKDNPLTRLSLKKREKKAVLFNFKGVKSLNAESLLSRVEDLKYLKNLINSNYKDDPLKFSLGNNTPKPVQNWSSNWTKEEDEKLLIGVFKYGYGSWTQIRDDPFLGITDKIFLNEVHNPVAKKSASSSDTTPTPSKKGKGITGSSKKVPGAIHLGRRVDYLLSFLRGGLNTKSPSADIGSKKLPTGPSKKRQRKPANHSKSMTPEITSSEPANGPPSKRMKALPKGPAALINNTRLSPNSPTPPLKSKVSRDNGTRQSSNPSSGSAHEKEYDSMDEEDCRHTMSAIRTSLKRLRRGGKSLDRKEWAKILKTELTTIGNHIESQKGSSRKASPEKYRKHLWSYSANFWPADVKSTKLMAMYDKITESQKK

Sequence of Protein translocase subunit SecA (Escherichia coli (strain K12)) (P10408 whole entry): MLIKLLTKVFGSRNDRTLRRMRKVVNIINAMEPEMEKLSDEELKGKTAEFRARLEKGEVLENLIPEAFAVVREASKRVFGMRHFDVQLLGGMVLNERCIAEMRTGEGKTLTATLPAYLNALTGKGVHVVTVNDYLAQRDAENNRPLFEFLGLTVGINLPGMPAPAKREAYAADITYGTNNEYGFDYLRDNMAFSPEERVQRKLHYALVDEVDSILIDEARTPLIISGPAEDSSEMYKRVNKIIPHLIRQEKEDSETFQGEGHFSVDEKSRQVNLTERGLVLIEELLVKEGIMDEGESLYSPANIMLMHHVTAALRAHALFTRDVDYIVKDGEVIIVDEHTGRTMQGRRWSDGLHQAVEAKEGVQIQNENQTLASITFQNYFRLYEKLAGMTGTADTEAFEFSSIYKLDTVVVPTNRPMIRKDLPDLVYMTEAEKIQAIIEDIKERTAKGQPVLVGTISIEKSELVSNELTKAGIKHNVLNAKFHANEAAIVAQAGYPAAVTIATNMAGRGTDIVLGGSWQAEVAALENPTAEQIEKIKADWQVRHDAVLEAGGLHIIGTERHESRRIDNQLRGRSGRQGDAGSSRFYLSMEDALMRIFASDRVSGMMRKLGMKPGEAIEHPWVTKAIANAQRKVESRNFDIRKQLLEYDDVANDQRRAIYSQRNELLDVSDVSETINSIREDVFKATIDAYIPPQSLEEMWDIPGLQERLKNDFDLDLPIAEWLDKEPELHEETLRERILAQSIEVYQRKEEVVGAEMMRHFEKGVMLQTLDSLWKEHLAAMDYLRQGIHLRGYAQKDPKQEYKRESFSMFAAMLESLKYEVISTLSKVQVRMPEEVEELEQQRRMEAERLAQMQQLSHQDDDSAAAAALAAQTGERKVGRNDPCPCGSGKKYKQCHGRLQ
Sequence of Sialic acid-binding Ig-like lectin 9 (Homo sapiens) (Q9Y336 whole entry): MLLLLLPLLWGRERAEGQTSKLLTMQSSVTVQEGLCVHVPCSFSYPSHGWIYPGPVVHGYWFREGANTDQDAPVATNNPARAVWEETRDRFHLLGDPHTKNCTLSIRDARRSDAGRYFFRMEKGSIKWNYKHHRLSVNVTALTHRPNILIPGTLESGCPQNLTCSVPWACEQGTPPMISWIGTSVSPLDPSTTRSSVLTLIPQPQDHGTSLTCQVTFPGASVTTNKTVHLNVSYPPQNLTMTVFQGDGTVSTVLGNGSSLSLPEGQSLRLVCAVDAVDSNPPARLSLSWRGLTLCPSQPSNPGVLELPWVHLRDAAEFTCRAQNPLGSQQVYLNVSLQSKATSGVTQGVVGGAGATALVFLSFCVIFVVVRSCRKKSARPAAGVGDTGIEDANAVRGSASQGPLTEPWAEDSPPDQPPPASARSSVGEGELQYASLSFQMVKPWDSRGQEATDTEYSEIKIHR

Structure (SMILES) | Percent Effect [1] [%] | Percent Effect [2] [%] | Percent Effect [3] [%] | Percent Effect [4] [%] | Percent Effect (Trypanosoma cruzi) [%] | Percent Effect [5] [%] | Percent Effect [6] [%] | Percent Effect (Homo sapiens) [%] | Percent Effect [7] [%] | Percent Effect [8] [%] | Percent Effect [9] [%]
Cn1cnnc1C1CCCN(C(=O)c2ccc3c(c2)OCCCO3)C1 (configuration not stated) | -6.73 | 18.2 | -5.65 | -3.72 | 3.04 | 0.21 | 15.3 | -4.88 | 4.76 | 23.5 | -15.9
Fc1ccc(CN2CCCN(Cc3cscn3)CC2)cc1 | -1.59 | 18.2 | -0.0725 | -10.1 | -1.27 | 1.05 | 9.46 | 30.6 | 8.57 | 25.9 | -21.9
CC(=O)N1CCCCC1c1nc2c(c(N3CCCCC3)n1)CN(C)CC2 (configuration not stated) | 0.622 | -9.46 | 2.5 | 0.77 | 1.38 | -3.48 | 23.4 | 11.2 | 15.1 | 14.3 | -9.65
Cc1cc(NC(=O)CCc2ccsc2)n(C)n1 | -8.05 | 4.17 | -4.38 | -1.11 | -3.98 | 3.97 | 17.7 | -3.97 | 1.05 | 7.69 | -4.62
Cc1nc(C(=O)N2CCC(Nc3cccnn3)CC2)cs1 | -9.75 | 7.79 | -12.2 | -10.3 | 9.11 | -5.68 | 12.7 | -1.06 | 1.91 | 18.8 | -20.4
O=C(NCC1OCCc2cn(CC3CC3)nc21)c1ccsc1 (configuration not stated) | -5.87 | 18.2 | 2.23 | -1.55 | 3.65 | 1.94 | 12.2 | 8.57 | 2.12 | 14.1 | -7.27
c1cnnc(N2CCCC2CNc2nc3ccccc3o2)c1 (configuration not stated) | -5.3 | 11.4 | 3.62 | 9.59 | 1.33 | 4.95 | 11.5 | 11.9 | 0 | 20.2 | -16
CCC(NC(=O)C1CCN(S(C)(=O)=O)CC1)c1ccc(OC)c(OC)c1 (configuration not stated) | -2.12 | -2.6 | 3.25 | -1.28 | -1.48 | -5.52 | 11.2 | -4.52 | 3.23 | 1.24 | 3.51
CCCNC(=O)Nc1cccc2c1CCN(S(C)(=O)=O)C2 | -9.62 | 18.4 | -0.671 | 6.12 | 4.38 | -35.5 | 6.81 | -3.94 | 3.19 | 18.2 | -1.24
Cc1nn2c(N3CCC(O)C3)cc(-c3ccccc3)nc2c1C (configuration not stated) | -2.08 | 16.4 | -7.6 | 7.31 | 2.58 | -1.6 | 12.6 | -0.188 | 7.29 | -82.7 | -3.57
CC(C)S(=O)(=O)c1nnc(CCNC(=O)OC(C)(C)C)o1 | -7.35 | 4 | 2.34 | -6.84 | -5.3 | -9.33 | 14.1 | 17.5 | 3.17 | 2.56 | -8.11
CN(Cc1ccncc1)CC(c1cccs1)N1CCOCC1 (configuration not stated) | -5.66 | -29.7 | -4.64 | 13.6 | 8.63 | -2.03 | 5.57 | 19.6 | 5.94 | 13.4 | -2.66
COc1ccc(C(=O)N(Cc2cnn(C)c2)C(C)C)cc1Br | -4.7 | 0 | -7.42 | 8.74 | 6.44 | -2.52 | -1.61 | -4.21 | 2.46 | 11.1 | -4.6
Cc1cc(C(=O)N2CC[C@H](OCC3CC3)[C@@H]2Cc2cccnc2)no1 | -2.54 | 0 | 0.886 | -3.88 | 0.772 | -36.4 | 4.79 | -3.71 | -1.04 | -2.5 | -5.62
Cc1nc(CN(C)C2CCN(Cc3ccc4c(c3)OCCO4)C2)no1 (configuration not stated) | -7.11 | 13 | -0.861 | -3.18 | 5.39 | 1.9 | 2.83 | -7.46 | 5.71 | 11.8 | -17.4
CC(C(=O)NCc1ccnc(N(C)C)c1)n1cncn1 (configuration not stated) | -2.02 | 2.7 | -7.17 | 7.55 | 8.88 | -0.476 | 17.2 | -1.73 | 5.82 | 9.76 | -3.72
Cc1nc(C2CCCN2CC(=O)NCCOc2ccccc2)no1 (configuration not stated) | -3.91 | 5.26 | -1.52 | 4.39 | 3.38 | -0.383 | 12.7 | -2.83 | 0.49 | 7.32 | -12.7
CN(C(=O)Cn1nc(-c2ccc(F)cc2)oc1=O)C1CCS(=O)(=O)C1 (configuration not stated) | 0.314 | 20.8 | -6.94 | 6.92 | 0.291 | 0 | 19.3 | 13.6 | 2.1 | 10.3 | -6.7
Cn1cc(CN2CC3(CCN(C(=O)c4ccoc4)C3)C2)cn1 | -1.29 | -2.74 | 4.12 | -0.00343 | -3.77 | -1.6 | 10.2 | 15.8 | -1.04 | -1.24 | -6.08
Cn1c(Cn2cccn2)nnc1C1CCN(Cc2cccnc2N)CC1 | -8.22 | 1.39 | -1.91 | -4.65 | -3.4 | 0.883 | 3.86 | 12.7 | -1.05 | 0 | 0.423
CC(=O)N1CCC(CN2CCN(Cc3nccn3C)C(C)C2)CC1 (configuration not stated) | -0.614 | 18.9 | -4.02 | -8.56 | -2.14 | 4.25 | 14.5 | 17.6 | 9.9 | 15.8 | -2.18
O=C1CCC(C(=O)NCc2nncn2-c2ccccc2)CN1 (configuration not stated) | -6.76 | 10.8 | -10.2 | 20.8 | 3.68 | -7.21 | 1.8 | 7.93 | 2.46 | 23.5 | -12.7
